PubChem BioAssay AID1159580 (chemical genetic matrix, 2015)
Among all 5,500 compounds or so, about 2,000 (36%) were called active. Roughly 18% stayed inconclusive and do not appear here. Cut-off read from the data, not from the text of the source: active = normalized growth mostly below about 0.91 (no sharp cut-off); inconclusive = no clear call, values can overlap the other calls; inactive = mostly above about 0.92. The list shows a part of the results.

Assay: chemical genetic growth profiling, strain panel (AID 1159580);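 note: tested at 20 µM; growth read once vehicle control cultures reached saturation at 30 °C; 1 = growth at the plate median or of vehicle wells; lower values mean less growth of the strain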
Conditions: growth OD
[1] = S. cerevisiae deletion strains, locus YDL101C, strain DUN1, active compounds read low
[2] = S. cerevisiae deletion strains, locus YHR030C, strain SLT2, active compounds read low
[3] = S. cerevisiae deletion strains, locus YAL013W, strain DEP1, active compounds read low
[4] = S. cerevisiae deletion strains, locus YBR229C, strain ROT2, active compounds read low
[5] = S. cerevisiae deletion strains, locus YDL134C, strain PPH21, active compounds read low
[6] = S. cerevisiae deletion strains, locus YDR150W, strain NUM1, active compounds read low
[7] = S. cerevisiae deletion strains, locus YEL061C, strain CIN8, active compounds read low
[8] = S. cerevisiae deletion strains, locus YGR078C, strain PAC10, active compounds read low
[9] = S. cerevisiae deletion strains, locus YHR087W, strain rtc3, active compounds read low
[10] = S. cerevisiae deletion strains, locus YJR043C, strain POL32, active compounds read low
[11] = S. cerevisiae deletion strains, locus YJR075W, strain HOC1, active compounds read low
[12] = S. cerevisiae deletion strains, locus YKL190W, strain CNB1, active compounds read low
[13] = S. cerevisiae deletion strains, locus YLR039C, strain RIC1, active compounds read low
[14] = S. cerevisiae deletion strains, locus YLR058C, strain SHM2 (second series), active compounds read low
[15] = S. cerevisiae deletion strains, locus YLR085C, strain ARP6, active compounds read low
[16] = S. cerevisiae deletion strains, locus YLR262C, strain YPT6, active compounds read low
[17] = S. cerevisiae deletion strains, locus YML094W, strain GIM5, active compounds read low
[18] = S. cerevisiae deletion strains, locus YMR219W, strain ESC1, active compounds read low
[19] = S. cerevisiae deletion strains, locus YMR263W, strain SAP30, active compounds read low
[20] = S. cerevisiae deletion strains, locus YNL153C, strain GIM3, active compounds read low
[21] = S. cerevisiae deletion strains, locus YNL298W, strain CLA4 (second series), active compounds read low
[22] = S. cerevisiae deletion strains, locus YNL322C, strain KRE1, active compounds read low
[23] = S. cerevisiae deletion strains, locus YNR030W, strain Alg12, active compounds read low
[24] = S. cerevisiae deletion strains, locus YPL055C, strain LGE1, active compounds read low
[25] = S. cerevisiae deletion strains, locus YPL241C, strain CIN2, active compounds read low
[26] = S. cerevisiae deletion strains, locus YPR135W, strain CTF4, active compounds read low
[27] = S. cerevisiae strains, strain wild type, active compounds read low

Measured: normalized growth

Cc1c(S(=O)(=O)Nc2cccc([N+](=O)[O-])c2)sc2ccc(Cl)cc12
inactive: S. cerevisiae deletion strains, locus YAR019C, strain CDC15, active compounds read low 0.965 | S. cerevisiae deletion strains, locus YBL105C, strain PKC1, active compounds read low 0.973 | S. cerevisiae deletion strains, locus YBR135W, strain CKS1, active compounds read low 0.968 | S. cerevisiae deletion strains, locus YBR136W, strain MEC1, active compounds read low 0.973 | S. cerevisiae deletion strains, locus YBR160W, strain CDC28, active compounds read low 0.967 | S. cerevisiae deletion strains, locus YDL017W, strain CDC7, active compounds read low 0.972 | S. cerevisiae deletion strains, locus YDL028C, strain MPS1, active compounds read low 0.979 | [1] 0.963 | S. cerevisiae deletion strains, locus YDL108W, strain KIN28, active compounds read low 0.981 | S. cerevisiae deletion strains, locus YDL132W, strain cdc53, active compounds read low 0.955 | S. cerevisiae deletion strains, locus YDL214C, strain PRR2, active compounds read low 0.991 | S. cerevisiae deletion strains, locus YDR052C, strain DBF4, active compounds read low 0.958 | S. cerevisiae deletion strains, locus YDR054C, strain cdc34, active compounds read low 0.969 | S. cerevisiae deletion strains, locus YDR226W, strain ADK1, active compounds read low 0.966 | S. cerevisiae deletion strains, locus YDR477W, strain SNF1, active compounds read low 0.979 | S. cerevisiae deletion strains, locus YER123W, strain YCK3, active compounds read low 1.01 | S. cerevisiae deletion strains, locus YER133W, strain GLC7, active compounds read low 0.982 | S. cerevisiae deletion strains, locus YFL009W, strain cdc4, active compounds read low 0.97 | S. cerevisiae deletion strains, locus YFL029C, strain CAK1, active compounds read low 0.97 | S. cerevisiae deletion strains, locus YFR003C, strain YPI1, active compounds read low 0.98 | S. cerevisiae deletion strains, locus YFR019W, strain FAB1, active compounds read low 0.975 | S. cerevisiae deletion strains, locus YFR028C, strain CDC14, active compounds read low 0.973 | S. cerevisiae deletion strains, locus YGR040W, strain KSS1, active compounds read low 0.96 | S. cerevisiae deletion strains, locus YGR052W, strain FMP48, active compounds read low 1.09 | S. cerevisiae deletion strains, locus YGR092W, strain DBF2, active compounds read low 0.932 | S. cerevisiae deletion strains, locus YHR079C, strain IRE1, active compounds read low 0.913 | S. cerevisiae deletion strains, locus YHR082C, strain KSP1, active compounds read low 1.01 | S. cerevisiae deletion strains, locus YHR205W, strain SCH9, active compounds read low 0.986 | S. cerevisiae deletion strains, locus YIL147C, strain SLN1, active compounds read low 0.976 | S. cerevisiae deletion strains, locus YJL095W, strain BCK1, active compounds read low 0.979 | S. cerevisiae deletion strains, locus YJL128C, strain PBS2, active compounds read low 0.963 | S. cerevisiae deletion strains, locus YJL157C, strain FAR1, active compounds read low 1.01 | S. cerevisiae deletion strains, locus YJR016C, strain ILV3, active compounds read low 0.969 | S. cerevisiae deletion strains, locus YJR066W, strain TOR1 (second series), active compounds read low 0.999 | S. cerevisiae deletion strains, locus YJR066W, strain TOR1, active compounds read low 1.03 | S. cerevisiae deletion strains, locus YKL048C, strain ELM1, active compounds read low 0.967 | S. cerevisiae deletion strains, locus YKL067W, strain YNK1, active compounds read low 0.99 | S. cerevisiae deletion strains, locus YKL101W, strain HSL1, active compounds read low 0.981 | S. cerevisiae deletion strains, locus YKL193C, strain SDS22, active compounds read low 0.971 | S. cerevisiae deletion strains, locus YKL203C, strain TOR2, active compounds read low 1 | S. cerevisiae deletion strains, locus YLR113W, strain HOG1, active compounds read low 0.878 | S. cerevisiae deletion strains, locus YLR133W, strain CKI1, active compounds read low 0.989 | S. cerevisiae deletion strains, locus YLR403W, strain SFP1, active compounds read low 0.954 | S. cerevisiae deletion strains, locus YML070W, strain DAK1, active compounds read low 0.974 | S. cerevisiae deletion strains, locus YMR001C, strain CDC5, active compounds read low 0.974 | S. cerevisiae deletion strains, locus YMR205C, strain PFK2 (second series), active compounds read low 0.992 | S. cerevisiae deletion strains, locus YMR277W, strain FCP1, active compounds read low 0.989 | S. cerevisiae deletion strains, locus YNL006W, strain LST8, active compounds read low 0.966 | S. cerevisiae deletion strains, locus YNL020C, strain ARK1, active compounds read low 0.972 | S. cerevisiae deletion strains, locus YNL161W, strain CBK1, active compounds read low 0.971 | S. cerevisiae deletion strains, locus YNL183C, strain NPR1, active compounds read low 0.926 | S. cerevisiae deletion strains, locus YNL207W, strain RIO2, active compounds read low 0.983 | S. cerevisiae deletion strains, locus YNL222W, strain SSU72, active compounds read low 0.966 | S. cerevisiae deletion strains, locus YNL307C, strain MCK1 (second series), active compounds read low 0.988 | S. cerevisiae deletion strains, locus YOL078W, strain AVO1, active compounds read low 0.975 | S. cerevisiae deletion strains, locus YOL136C, strain PFK27, active compounds read low 0.968 | S. cerevisiae deletion strains, locus YOR061W, strain CKA2, active compounds read low 0.966 | S. cerevisiae deletion strains, locus YOR119C, strain RIO1, active compounds read low 1.08 | S. cerevisiae deletion strains, locus YOR231W, strain MKK1, active compounds read low 0.955 | S. cerevisiae deletion strains, locus YOR329C, strain SCD5, active compounds read low 0.971 | S. cerevisiae deletion strains, locus YPL031C, strain PHO85, active compounds read low 0.985 | S. cerevisiae deletion strains, locus YPL153C, strain RAD53, active compounds read low 0.962 | S. cerevisiae deletion strains, locus YPL204W, strain HRR25, active compounds read low 0.964 | S. cerevisiae deletion strains, locus YPL209C, strain IPL1, active compounds read low 0.973 | S. cerevisiae deletion strains, locus YPL256C, strain CLN2, active compounds read low 0.926 | S. cerevisiae deletion strains, locus YPR025C, strain CCL1, active compounds read low 0.97 | S. cerevisiae deletion strains, locus YPR106W, strain ISR1, active compounds read low 0.971 | S. cerevisiae deletion strains, locus YPR111W, strain DBF20, active compounds read low 0.965 | S. cerevisiae deletion strains, strain NNK1, active compounds read low 0.951 | S. cerevisiae deletion strains, strain TSCII, active compounds read low 0.964
active: [2] 0.752

Cc1nn(-c2ccccc2)nc1-c1nnc(-c2ccc(Cl)cc2)o1
inactive: [3] 1.02 | [4] 1.01 | S. cerevisiae deletion strains, locus YCL061C, strain MRC1, active compounds read low 0.986 | [1] 0.995 | [5] 1 | [6] 1 | [7] 1.01 | [8] 0.993 | S. cerevisiae deletion strains, locus YGR229C, strain SMI1, active compounds read low 1.01 | [2] 1.03 | [9] 1.04 | [10] 1.02 | [11] 1 | [12] 1.01 | [13] 1.04 | [14] 1.02 | [15] 1.03 | [16] 1.03 | [17] 1.04 | [18] 0.998 | [19] 1.05 | S. cerevisiae deletion strains, locus YMR307W, strain GAS1, active compounds read low 1.07 | [20] 1 | [21] 1.01 | [22] 0.988 | [23] 1.03 | [24] 1.01 | [25] 1 | [26] 0.98 | [27] 1.01

FC(F)(F)Oc1ccccc1-c1nnc(-c2ccc(Cl)cc2)o1
inactive: [3] 0.946 | [4] 0.968 | [1] 0.971 | [5] 0.963 | [6] 0.912 | [7] 0.931 | [8] 0.934 | [9] 0.924 | S. cerevisiae deletion strains, locus YJL187C, strain SWE1, active compounds read low 0.957 | [10] 0.975 | [13] 0.874 | [14] 0.95 | [16] 0.963 | [17] 0.878 | [18] 0.966 | [19] 0.948 | [20] 0.976 | [21] 0.872 | [22] 0.944 | S. cerevisiae deletion strains, locus YOL006C, strain TOP1, active compounds read low 0.767 | [24] 0.851 | [26] 0.73 | [27] 0.94
active: [2] 0.442 | [11] 0.87 | [12] 0.9 | [15] 0.68 | [23] 0.837 | [25] 0.852
